# Results from PubChem BioAssay AID504873 (The Scripps Research Institute Molecular Screening Center, 2011).
# Potency and affinity values are given separately. Activity calls are given as the source filed them. A call without a number means that no potency is given here. The rule behind the calls is not given here.
# Target: Sphingosine 1-phosphate receptor 2 (Homo sapiens) (UniProt O95136)
# Experiment: S1P2 receptor agonists, human, late-stage follow-up, counter-screen for S1P4 agonist project, cell-based, fluorescence, set 2 (AID 504873)
# Sphingosine 1-phosphate receptor 2 (Homo sapiens), sequence (O95136 whole entry, looked up): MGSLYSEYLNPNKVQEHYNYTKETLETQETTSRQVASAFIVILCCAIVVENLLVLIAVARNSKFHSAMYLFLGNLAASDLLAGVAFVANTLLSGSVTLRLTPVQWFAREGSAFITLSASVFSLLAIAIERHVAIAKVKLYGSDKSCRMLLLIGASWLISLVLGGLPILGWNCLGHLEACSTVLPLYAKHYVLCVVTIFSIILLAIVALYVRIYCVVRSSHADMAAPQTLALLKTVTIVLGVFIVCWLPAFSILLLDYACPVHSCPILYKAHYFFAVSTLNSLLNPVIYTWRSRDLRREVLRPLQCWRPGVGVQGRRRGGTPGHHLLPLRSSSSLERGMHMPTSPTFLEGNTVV
smiles,measurement,value
CC/N=C1/SC(=Cc2cc(C)n(Cc3ccccc3OC)c2C)C(=O)N1CC,outcome,inactive
